Laboratory results as given in PubChem BioAssay (Tox21).
Inconclusive results are not listed. A call without a number means that no potency is given here. Active and inactive are the calls of the source. The call rests on the fitted dose curve; in most records, active means well fitted activation curve with a large enough effect in the repeat runs; inconclusive means weak or mixed curves; inactive means flat fitted curve, though single readings scatter.

assay: A CellTox Green Cytotoxicity Assay to monitor cytotoxicity in HEK293 cells - 8 hour (AID 1224884); conditions: CellTox Green fluorescence; series mostly up to 76.8 µM; further: nearly all actives have a fitted effect of over 35% in size
Excerpt: National Center for Advancing Translational Sciences [NCATS]
NIH Chemical Genomics Center [NCGC]
U.S. Environmental Protection Agency [EPA]
National Institutes of Environmental Health Sciences [NIEHS]
National Toxicology Program [NTP]
Cell-based models are critical for drug discovery. Determining the natural cytotoxic effects resulting from test compounds is an essential research activity. A CellTox Green Cytotoxicity Assay to monitor cytotoxicity in real time of continues cell culture during 40 hours of the compound treatment was used to screen Tox21 10K library compounds in Hek293 cells. CellTox Green Cytotoxicity Assay is a nonlytic, homogeneous, biofluorescent method to measure cytotoxicity in cell culture after experimental manipulation. The assay system uses a proprietary asymmetric cyanine dye that is excluded from viable cells but preferentially stains the dead cell's DNA. […] Viable cells produce no appreciable increases in fluorescence. Therefore, the fluorescence signal produced by the binding interaction with dead cell DNA is proportional to cytotoxicity.
The mixture of Hek293 cell suspension and reagents were dispensed at 600cells/6 ul/well in 1536-well tissue culture treated black solid bottom plates using a Multidrop dispenser. After the assay plates were incubated at a 37 C/5% CO2 incubator for 5 hours, 23 nL of compounds dissolved in DMSO, positive and negative controls was transferred to the assay plate by a pintool work station. The plates were incubated at 37 C for 40 hours. The fluorescence intensity were measured at 0h, 8h, 16h, 24h, 32h and 40h time points using ViewLux plate reader during compound treatment.
Potency means the concentration at half of the fitted maximal effect.

Compound	Potency	cytotoxicity increase
O=CC=C(c1ccccc1)c1ccccc1	inactive	–
C1CCCC1	inactive	–
O=C(Nc1cccc(C(F)(F)F)c1)c1cc(Br)cc(Br)c1O	inactive	–
CNc1ccc(O)cc1	inactive	–
COc1cc(-c2ccc(N=C=O)c(OC)c2)ccc1N=C=O	inactive	–
CCCCCCCCCCCCCCCCCC[N+](C)(C)Cc1ccccc1	19.7 µM (active)	–
CC(C)(C)c1ccc(C(=O)O)cc1	inactive	–
COc1ccc(C(=O)/C(Br)=C\C(=O)O)cc1	inactive	–
CN(C)[C@@H]1C(=O)C(C(N)=O)=C(O)[C@@]2(O)C(=O)C3=C(O)c4c(O)ccc(Cl)c4[C@@H](O)[C@H]3C[C@@H]12	inactive	–
NC(=O)N1C(=O)C(C(=O)c2cc(Cl)cs2)c2cc(F)c(Cl)cc21 (stereo not given)	inactive	–
C[n+]1cc2c3c(ccc2c2ccc4cc5c(cc4c21)OCO5)OCO3	–	16.5% [at 15.8 µM] (inactive)
c1cc(C(c2ccc(OCC3CO3)cc2)c2ccc(OCC3CO3)cc2)ccc1OCC1CO1 (stereo not given)	inactive	–
On1ccccc1=S	inactive	–
NNc1nc(-c2ccc([N+](=O)[O-])cc2)cs1	inactive	–
CCCCCCCCCCn1cc[n+](CCCCCCCCCC)c1C	19.5 µM (active)	–
CC(C)(C)C(=O)OCOC(=O)C1N2C(=O)CC2S(=O)(=O)C1(C)C (stereo not given)	inactive	–
Cc1ccc2oc(CN(Cc3ccccc3)C(=O)Nc3c(F)cc(F)cc3F)c(-c3ccc(Cl)cc3)c2c1	inactive	–
Cc1ccc(O)c(C(C)(C)C)c1	inactive	–
CCCC/C=C/CCCCO	inactive	–
CCN(C(=O)N(CC)c1ccccc1)c1ccccc1	inactive	–

Compound	Potency	cytotoxicity increase
CCCCCCOC(=O)c1ccc(O)cc1	inactive	–
C/C=C1/C(=O)C[C@H]2[C@@H]3CCC4=CC(=O)CC[C@]4(C)[C@H]3CC[C@]12C	inactive	–
CC(=O)SC[C@@H](Cc1ccccc1)C(=O)NCC(=O)OCc1ccccc1	inactive	–
O=[N+]([O-])c1cc([N+](=O)[O-])c2ccc(S(=O)(=O)O)cc2c1O	inactive	–
CCOC(=O)O[C@]1(C(=O)OCCl)CC[C@H]2[C@@H]3CCC4=CC(=O)C=C[C@]4(C)[C@H]3[C@@H](O)C[C@@]21C	inactive	–
Cc1cc2c(cc1C(F)(F)F)N(C(=O)Nc1ccc(Oc3cccnc3C)nc1)CC2	inactive	–
COC(=O)c1cc(Cl)ccc1OC	inactive	–
Cc1onc(-c2c(Cl)cccc2Cl)c1C(=O)N[C@@H]1C(=O)N2[C@@H]1SC(C)(C)[C@@H]2C(=O)O	inactive	–
Cc1oc(-c2ccccc2)nc1CCC(=O)c1ccc(CC2SC(=O)NC2=O)cc1 (stereo not given)	inactive	–
COC(=O)C1=C(C)NC(C)=C(C(=O)OCCc2ccc(N3CCN(C(c4ccccc4)c4ccccc4)CC3)cc2)C1c1cccc([N+](=O)[O-])c1 (stereo not given)	inactive	–
Oc1c(Cl)cc(Cl)c2cccnc12	inactive	–
COCCCC/C(=N\OCCN)c1ccc(C(F)(F)F)cc1	inactive	–
CCCCC(CC)COP(=O)(O)OCC(CC)CCCC (stereo not given)	inactive	–
Oc1cc2ccccc2c2ccccc12	inactive	–
N#CC1(c2ccc(F)cc2)CCC(=O)CC1	inactive	–
CCCN(CCC)C(=O)C(CCC(=O)OCCCN1CCN(CCOC(=O)Cc2c(C)n(C(=O)c3ccc(Cl)cc3)c3ccc(OC)cc23)CC1)NC(=O)c1ccccc1 (stereo not given)	inactive	–
OCCN(CCO)c1nc(N2CCCCC2)c2nc(N(CCO)CCO)nc(N3CCCCC3)c2n1	21.3 µM (active)	–
CCCCC(CC)CN=C(N)NC(N)=NCCCCCCN=C(N)NC(N)=NCC(CC)CCCC (stereo not given)	13.4 µM (active)	–
CC(C)=CCOc1ccc(/C=C/C(=O)c2ccc(OCC=C(C)C)cc2OCC(=O)O)cc1	inactive	–
Cc1cc(N)c(S(=O)(=O)O)cc1Cl	inactive	–
